Results published in PubChem BioAssay (NCI).
This is part of a sample that, as a whole, favours compounds with a hit. Of some 83,000 tested, about 20% had one in any assay.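 Testing used 96-well plates and a 48-hour single-concentration exposure. Example: -40 means 40% of the starting cells died.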 A number with no mark means an inactive call. The calls were made as follows: active = growth percent below 10; inactive = the rest.

These compounds were tested on SNB-19 CNS (assay: NCI-60 one-dose screen, 48 h (100 = growth as untreated, 0 = no growth, -100 = all killed)). Settings: 10 µM unless noted.
N#Cc1c(NC(=O)c2ccc([N+](=O)[O-])o2)[n+]([O-])c2cc(F)c(F)cc2[n+]1[O-] showed a growth of 121%. Compound CC(C)(C)OC(=O)N1C/C(=C\c2cccs2)C(=O)/C(=C/c2cccs2)C1 has a growth of 94.5%. CC(Cc1nnc(SCC(=O)Nc2ccc(I)cc2)n1N)c1ccccc1 (stereo not given) gave a growth of 96.6%. In the case of COC(=O)CC/C(C)=N\Nc1ccc([N+](=O)[O-])cc1, the growth is reported as 99.4%. With COc1ccccc1OCC(=O)Nc1sc2c(c1C(N)=O)CCC2 the growth was 70.4%. CC(=O)N1Cc2ccccc2C(C)Cc2cc(Cl)ccc21 (stereo not given) gave a growth of 101%. COc1ccc(/C(=N/O)c2cc(OC)c(OC)c(OC)c2)c(OC)c1N was tested, and the growth was 45.2%. In the case of CC(C)CCC[C@@H](C)[C@H]1CC[C@H]2[C@@H]3CC[C@H]4C/C(=N/O)CC[C@]4(C)[C@H]3CC[C@]12C, the growth is reported as 104%. For C/C(=N\NC(=O)CC#N)c1cc2cc(Cl)ccc2o1, the growth was 77.9%. CCC#CC[C@H]1C/C=C2/C(=O)C=C[C@@H]2C/C=C\CCCC(=O)O1 was tested, and the growth was 37.3%. Compound Cc1cc(C(=O)O)c(N)c(C)n1 has a growth of 110%. CCCCCCOc1ccc(C2(Cl)c3ccccc3N(C)c3ccccc32)cc1 was tested, and the growth was 47.1%. CC(C)N(Cc1ccc(CN(C(=O)CCl)C(C)C)cc1)C(=O)CCl was tested, and the growth was 63.2%. COc1cc(-n2nc(C(=O)Nc3ccc(C(=O)O)cc3)nc2-c2ccccc2)cc(OC)c1OC gave a growth of 91.9%. Compound NC(=O)NNC(=O)c1ccccc1 has a growth of 111%.
